# Only some compounds are listed: those with a hit (about 27% of all), similar ones and a draw of the others.
# CYP2C9 activ: activators of human CYP2C9; P11712; recombinant CYP2C9, luciferin-H conversion, luminescence; active compounds read high; factor 1 = untreated enzyme, 0 = blocked; activation factor at 5 µM; actives 1.4% (n = 96,000); AID 1024;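 active means activation factor of 2 or more for CYP2C9 at a 5 µM dose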;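 further: 0 = sulfaphenazole-blocked wells and 1 = vehicle-only wells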
# CYP2C19 inhib: blocks human cytochrome P450 2C19 | P33261 | CYP2C19 Supersomes, luciferin-H EGE luminescence, 30 min | inhibition, % at 5 µM | actives 21% (n = 96,000) | AID 778;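 active means CYP2C19 inhibition above a set limit at 5 µM in the primary screen, cut at about 50% in these data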;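 further: plate controls were negative control wells for no effect and 2.5 mM tranylcypromine positive control for full effect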
# Target sequence (P33261 whole entry, looked up): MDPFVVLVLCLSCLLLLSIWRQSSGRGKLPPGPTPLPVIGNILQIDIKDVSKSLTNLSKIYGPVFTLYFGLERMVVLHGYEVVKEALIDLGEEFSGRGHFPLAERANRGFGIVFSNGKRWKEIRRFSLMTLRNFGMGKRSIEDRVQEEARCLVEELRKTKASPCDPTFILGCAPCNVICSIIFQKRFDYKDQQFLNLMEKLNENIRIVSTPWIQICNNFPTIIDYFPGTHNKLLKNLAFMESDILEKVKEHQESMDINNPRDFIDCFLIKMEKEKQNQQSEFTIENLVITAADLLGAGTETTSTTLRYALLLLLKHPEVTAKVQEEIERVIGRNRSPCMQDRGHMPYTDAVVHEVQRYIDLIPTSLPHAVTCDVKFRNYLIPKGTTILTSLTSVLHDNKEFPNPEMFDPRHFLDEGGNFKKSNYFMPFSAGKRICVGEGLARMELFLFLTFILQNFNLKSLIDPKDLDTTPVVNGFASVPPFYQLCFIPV
# Cav32 inh: human Cav3.2 channel inhibition, primary screen; AID 449739; B-score at 10 µM; actives 4% (n = 100,000); Cav3.2-expressing cells, Fluo-4 calcium fluorescence FDSS; active compounds read low;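 active means single-dose well whose peak fluorescence ratio is a statistical outlier from its plate by either plate-standardised score or position-corrected B-score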
# CYP2C9 inhib: human CYP2C9 inhibition; P11712; CYP2C9 Supersomes, luciferin-H conversion, luminescence; inhibition, % at 5 µM; actives 20% (n = 96,000);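 active means blocking of liver enzyme CYP2C9 beyond about 50% at 5 µM, limit read from the data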
# CYP2C19 activ: activators of human cytochrome P450 2C19; P33261; recombinant CYP2C19, luciferin-H EGE luminescence; active compounds read high; 0 = fully inhibited enzyme, 1 = untreated enzyme; activation factor at 5 µM; 96,000 tested, under 10 active; AID 1025;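 active means activation factor of at least 2 at 5 µM in the primary screen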;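 further: 0 = wells with 2.5 mM tranylcypromine and 1 = vehicle-only wells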
# * hit, by the source's call; . = not tested or not shown.
SMILES,CYP2C9 activ,CYP2C19 inhib,Cav32 inh,CYP2C9 inhib,CYP2C19 activ
COc1ccc(S(=O)(=O)N2CCC[C@H]2C(=O)NC2=NCCS2)cc1,1.4,-0.9,0.0184,-37.1,1
CCOc1c(Cl)cc(CNC(C)(C)CC(C)(C)C)cc1OC,1,90.9*,0.0914,-4.6,0.1
COc1ccccc1N1CCN(Cc2cccs2)CC1,0.6,93.5*,-0.0828,35.7,0.1
CC(=O)Oc1ccccc1C(=O)Oc1ccc(/C=N/n2cnnc2)cc1,0.1,42.7,-0.00255,95.0*,0.6
Cc1c(Br)cc(C(=O)NCc2ccco2)c(C)c1C,2.7*,77.0*,-0.889,-168.0,0.2
COc1cccc(NC2CC(=O)N(CCc3ccccc3)C2=O)c1 (stereo not drawn),0.8,49.8,-0.423,20.9,0.5
CCCOC(=O)c1ccc(NC(=O)C2CCCO2)cc1 (stereo not drawn),1,32.5,0.00216,-4.0,0.7
Cc1sc(NC(=O)c2ccco2)nc1-c1ccccc1,0.2,55.0*,-0.137,81.0*,0.4
Cc1ccc(S(=O)(=O)N2CCCC2C(=O)Nc2nc3c(s2)CCCC3)cc1 (stereo not drawn),0.1,46.2,-4.14,89.8*,0.5
Cc1cc(C(C)(C)C)oc1C(=O)N(CC(=O)NC1CCCC1)c1c(C)cccc1C,0.7,42.4,-1.59*,32.8,0.6
CCCCC(CCC(=O)Nc1nccs1)C(=O)O (stereo not drawn),1,7.1,0.0302,2.5,0.9
O=C(CCS(=O)(=O)Cc1ccc(Cl)cc1)NCCCN1CCOCC1,1,45.1,-0.0207,-3.0,0.5
O=C(NCC1CCCO1)C1CC(c2ccc(Cl)c(Cl)c2)=NO1 (stereo not drawn),2.5*,1.1,-0.179,-148.2,1
O=C(Nc1ccc2c3c(cccc13)CC2)c1ccc(Br)o1,1.4,-3.1,.,-35.6,1
COc1ccc(C(=O)NC(=S)Nc2nc(C)c(C(=O)N(C)C)s2)cc1,0.4,-2.3,0.062,63.3*,1
COc1ccc2nc(SCC(=O)Nc3ccc4sc(C)nc4c3)c(C#N)cc2c1,0.5,24.8,-0.485,45.4,0.8
COCCN(C(=O)CCC(=O)Nc1ccccn1)C(C(=O)NC1CCCC1)c1ccc(OC)cc1 (stereo not drawn),.,.,0.0153,.,.
CCN(CC)S(=O)(=O)c1ccc(C(=O)N2CCN=C2SCc2cccnc2)cc1,0.5,38.1,1.08,47.7,0.6
COc1ccc(CNc2ccc(C)cc2)cc1Br,.,.,-1.74,.,.
O=C(CSc1nc2cc(Cl)ccc2s1)NC(=O)NCc1ccco1,1.1,-4.4,-0.895,-8.0,1
COC(=O)NC1(C(F)(F)F)C(=O)NC(C)=C1C(=O)OC (stereo not drawn),0.9,-1.6,.,6.6,1
Cc1cc(F)ccc1S(=O)(=O)Nc1ccccc1C(=O)Nc1ccccc1N1CCOCC1,0.1,83.3*,-5.95*,86.8*,0.2
CCC(Sc1nc2n[nH]c(C)c2c(=N)n1-c1cccc(Cl)c1C)C(=O)N(CC)CC (stereo not drawn),0.4,4.2,0.294,59.2*,1
Nn1c(-c2ccco2)n[nH]c1=S,0.9,1.7,0.358,8.7,1
O=C(CSc1nnc2scc(-c3ccccc3)n12)NCC1CCCO1 (stereo not drawn),1.1,14.8,0.549,-10.3,0.9
SMILES,CYP2C9 activ,CYP2C19 inhib,Cav32 inh,CYP2C9 inhib,CYP2C19 activ
CCN(CCNC(=O)C1CCN(c2nnc(-n3cccc3)s2)CC1)c1ccccc1,0.1,82.9*,.,87.2*,0.2
O=S(=O)(c1ccc(Cl)s1)N1CCN(Cc2ccccc2)CC1,0.4,84.3*,.,61.1*,0.2
O=C(OCCN1C(=O)c2ccccc2C1=O)c1cccs1,0.7,45.9,-1.81,28.3,0.5
O=C(Cc1c(C(=O)O)[nH]c2ccccc12)NCCN1CCN(c2cccc(Cl)c2)CC1,0.9,-1.6,-0.154,13.2,1
CC(=O)n1cc([C@H]2C=C(C(=O)N3CCOCC3)O[C@@H](OCCCCO)C2)c2ccccc21,.,.,0.176,.,.
O=C(CNC(=O)c1ccco1)OCc1ccc(C(=O)Oc2ccccc2)cc1,0.4,45.8,-1.55,57.6*,0.5
O=C(NCc1cccs1)Nc1cccs1,0.9,18.9,0.978,6.1,0.8
COC(=O)C1=C[C@@H](C(=O)OC)[C@@H]2C3=C(C(=O)C2(C)C)[C@H](C)n2c(=O)n(-c4ccccc4)c(=O)n2[C@@H]3C1,.,.,0.424,.,.
COC(=O)C1=C2SC(C)C(=O)N2C(N)=C(C#N)C1c1cc(OC)c(OC)c(OC)c1 (stereo not drawn),0.8,11.6,-0.321,24.1,0.9
Cn1c(SCC(=O)Nc2ccc(N3CCOCC3)c(Cl)c2)nnc1-c1ccccc1,.,.,0.486,.,.
Cc1ccc(N)c(C(O)(C(F)(F)F)C(F)(F)F)c1,0.4,82.2*,-0.327,58.1*,0.2
CCCN(Cc1cc2ccc(C)cc2[nH]c1=O)C(=O)c1ccccn1,1,16.5,.,4.8,0.8
c1cn(CCCNc2ncnc3nc[nH]c23)cn1,0.6,15.0,.,40.2,0.8
CCOc1ccc(NC(=O)N(C2CCCCC2)C(C)c2ccncc2)cc1 (stereo not drawn),0.3,62.8*,.,68.4*,0.4
O=C1c2ccccc2C(=O)N1CN(C(=O)COc1ccccc1)c1ccccc1,0.7,57.6*,0.0293,30.1,0.4
COc1ccc(NC(=O)CN2CCN(c3nc(-c4cccc(OC)c4)cs3)CC2)cc1,.,.,-1.15,.,.
Cc1ccccc1OCCN1C(=O)NC2(CCc3ccccc32)C1=O (stereo not drawn),2*,34.6,-0.24,-95.1,0.7
CCOC(=O)c1ccc(N2C(=O)C3C(C2=O)C(C(=O)c2ccc(Cl)cc2)N2CCCC32)cc1 (stereo not drawn),0.8,21.7,.,16.2,0.8
Cc1ccc(OC(=O)c2ccc(S(=O)(=O)N(C)C)cc2)c(-n2nc3ccccc3n2)c1,0.7,15.9,-0.366,28.0,0.8
CC(C)CCOc1ccc(C(=O)NCCC(=O)N2CCOCC2)cc1,0.9,-3.6,0.112,7.2,1
Nc1cnc(CNc2ccccc2Cl)cn1,.,.,0.62,.,.
N#Cc1c(NC(=O)c2cc(-n3cnnc3)ccc2Cl)sc2c1CCCC2,0.8,15.5,.,18.5,0.8
CCOc1ccc(S(=O)(=O)Nc2nc3ccc(OC)cc3s2)cc1,0,82.3*,0.194,98.6*,0.2
O=C(OC1CCOC1=O)c1cc(-c2ccc(Cl)cc2)nc2ccccc12 (stereo not drawn),1,2.3,0.0696,1.2,1
COc1ccc(-c2noc(CSc3nnc(CCc4ccccc4)n3-c3ccccc3)n2)cc1OC,0.2,99.3*,-2.18,79.7*,0
CC(C)NC(=O)c1c2c(nc3ccccc13)CCCC2,.,.,0.695,.,.
CCOC(=O)C1=C(C)NC2=C(C(=O)CCC2)C1c1cccs1 (stereo not drawn),0.4,73.7*,.,64.5*,0.3
N#C/C(=C\Nc1ccc2c(c1)OCCO2)c1nc2ccccc2[nH]1,1,23.5,-0.035,-0.5,0.8
COc1cccc(CNC(=O)C2CCN(Cc3cnn(-c4ccccc4)c3-n3cccc3)CC2)c1,0.8,14.4,-4.64*,23.5,0.9

# From PubChem BioAssay
